Values joined by “and” are separate entries in the source; they are usually repeats but may differ in a detail not shown here. Equal values may be shown once. Records with an inconclusive call do not appear. Entries that show only a call come without a potency. Unmarked numbers belong to inactive results. Active and inactive are the calls of the source. Calls follow the shape of the dose curve; as a rule, active = well fitted curve in the direction sought with a large enough effect in the repeat runs; inconclusive = weak or mixed curves; inactive = no such curve, though single readings can be large; an effect the other way counts as inactive or inconclusive.
Key:
[1] = A CellTox Green Cytotoxicity Assay to monitor cytotoxicity in HEK293 cells - 40 hour (AID 1224871); also: nearly all actives have a fitted effect of over 45% in size; also: potency is read from the fitted curve at half-maximal effect
Method in brief: (§1)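 HEK293 cells, 600/well, were preincubated 5 hours and then exposed to compounds at 37 C for up to 40 hours. A cell-impermeant cyanine dye staining dead-cell DNA was read by fluorescence at 0, 8, 16, 24, 32 and 40 h time points.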

[2] = A CellTox Green Cytotoxicity Assay to monitor cytotoxicity in HEK293 cells - 24 hour (AID 1224875); also: nearly all actives have a fitted effect of over 45% in size; also: potency is read from the fitted curve at half-maximal effect
Method in brief: as §1

[3] = A CellTox Green Cytotoxicity Assay to monitor cytotoxicity in HepG2 cells - 16 hour (AID 1224876); also: nearly all actives have a fitted effect of over 45% in size; also: potency is read from the fitted curve at half-maximal effect
Method in brief: (§2)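 HepG2 cells, 600/well, preincubated 5 h with CellTox Green dye, then exposed to Tox21 compounds in DMSO at 37 C for up to 40 h. Dead-cell DNA fluorescence read at the indicated time point.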

[4] = qHTS RealTime-Glo MT Cell Viability Assay in HepG2 cells - 32 hour (AID 1224877); also: nearly all actives have a fitted effect of over 55% in size
Method in brief: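 HepG2 cells were seeded at 600 cells/well together with NanoLuc luciferase and a cell-permeant prosubstrate, preincubated 5 h at 37 C/5% CO2, then pin-dosed with compounds in DMSO. Nonlytic luminescence from viable cells was read at each time point.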

[5] = A CellTox Green Cytotoxicity Assay to monitor cytotoxicity in HepG2 cells - 24 hour (AID 1224878); also: nearly all actives have a fitted effect of over 45% in size; also: potency is read from the fitted curve at half-maximal effect
Method in brief: as §2

[6] = qHTS RealTime-Glo MT Cell Viability Assay in HepG2 cells - 8 hour (AID 1224873); also: nearly all actives have a fitted effect of over 55% in size
Method in brief: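 Real-time viability: cells seeded at 600 per well together with NanoLuc and cell-permeant prosubstrate, compounds added after 5 h incubation. Luminescence tracked at 0, 8, 16, 24, 32 and 40 h of exposure.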

[7] = qHTS RealTime-Glo MT Cell Viability Assay in HEK293 cells - 0 hour (AID 1224880)
Method in brief: (§3)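 600 cells/well were plated with the nonlytic NanoLuc/prosubstrate reagent, pre-incubated 5 h, then given 23 nL of compound in DMSO. Incubation at 37 C for 40 h, with luminescence from viable-cell-reduced substrate read repeatedly from 0 h.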

[8] = qHTS RealTime-Glo MT Cell Viability Assay in HEK293 cells - 40 hour (AID 1224874); details: RealTime-Glo luminescence; max response: hits give low values; also: nearly all actives have a fitted effect of over 50% in size; also: potency is read from the fitted curve at half-maximal effect
Method in brief: as §3

[9] = A CellTox Green Cytotoxicity Assay to monitor cytotoxicity in HepG2 cells - 40 hour (AID 1224879); also: nearly all actives have a fitted effect of over 40% in size; also: potency is read from the fitted curve at half-maximal effect
Method in brief: as §2

[10] = qHTS RealTime-Glo MT Cell Viability Assay in HEK293 cells - 16 hour (AID 1224872); also: nearly all actives have a fitted effect of over 50% in size; also: potency is read from the fitted curve at half-maximal effect
Method in brief: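 HEK293 cells were seeded at 600 cells/well together with NanoLuc luciferase and cell-permeant prosubstrate, preincubated 5 h at 37 C/5% CO2, then given compound in DMSO by pintool. Luminescence from viable-cell prosubstrate reduction was read repeatedly over 40 h.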

SMILES | Potency [1] | Potency [2] | Potency [3] | Potency [4] | Potency [5] | Potency [6] | Potency [7] | max response [8] [%] | Potency [9] | Potency [10] | Potency [8]
Nc1ccc(N=Nc2ccccc2)cc1 | inactive | inactive | inactive | inactive | inactive | – | – | – | – | – | –
CCC1COC(Cn2cncn2)(c2ccc(Cl)cc2Cl)O1 (stereo not given) | inactive | inactive | inactive | inactive | inactive | inactive | inactive | – | – | – | –
CC(C)N(C(=O)SC/C(Cl)=C/Cl)C(C)C | 43.9 µM (active) | inactive | inactive | inactive | inactive | – | inactive | -22.2 | inactive | – | –
C[C@@H]1CC2=CC(=O)CC[C@@H]2[C@H]2CC[C@@]3(C)[C@@H](CC[C@]3(C)O)[C@@H]21 | inactive | inactive | inactive | inactive | inactive | inactive | inactive | – | inactive | – | –
CN(C)c1ccc(N)cc1 | – | inactive | inactive | inactive | inactive | – | – | – | inactive | 42.6 µM (active) | 47.8 µM (active)
Oc1ccc([C@H]2CNCc3c2ccc(O)c3O)cc1O | – | 26.8 µM (active) | 23.9 µM (active) | inactive | 26.8 µM (active) | – | inactive | -21.9 | 26.8 µM (active) | – | –
C[C@]12Cc3cn[nH]c3C[C@@H]1CC[C@@H]1[C@@H]2CC[C@@]2(C)[C@H]1CC[C@]2(C)O | inactive | inactive | inactive | inactive | – | – | inactive | – | – | – | –
COC(=O)c1cc(Oc2ccc(Cl)cc2Cl)ccc1[N+](=O)[O-] | inactive | inactive | inactive | inactive | inactive | – | – | – | inactive | – | –
COC(=O)N(OC)c1ccccc1COc1ccn(-c2ccc(Cl)cc2)n1 | – | inactive | inactive | inactive | inactive | – | inactive | – | inactive | – | 13.8 µM (active)
O.O.O.O=C([O-])[C@H]([O-])[C@@H]([O-])C(=O)[O-].O=C([O-])[C@H]([O-])[C@@H]([O-])C(=O)[O-].[K+].[K+].[Sb+3].[Sb+3] | – | inactive | inactive | – | – | – | – | – | – | – | –
CC(C)N(C(=O)CCl)c1ccccc1 | inactive | inactive | inactive | – | inactive | – | inactive | – | 43.6 µM (active) | – | 49 µM (active) and 38.9 µM (active)
CCC(C)Nc1c([N+](=O)[O-])cc(C(C)(C)C)cc1[N+](=O)[O-] (stereo not given) | inactive | inactive | inactive | inactive | inactive | inactive | inactive | – | inactive | – | –
CC1=C2C[C@H]3[C@@H](CC=C4C[C@@H](O)CC[C@@]43C)[C@@H]2CC[C@]12O[C@@H]1C[C@H](C)CN[C@H]1[C@H]2C | – | – | – | inactive | – | inactive | inactive | – | 26.8 µM (active) | – | 16.9 µM (active)
C=CCOC(=O)c1ccccc1N | – | – | inactive | inactive | inactive | inactive | inactive | -17.8 | inactive | inactive | –
CC(C)(C)c1ccc(OP(=O)(Oc2ccccc2)Oc2ccccc2)cc1 | inactive | inactive | inactive | inactive | – | – | – | – | inactive | – | –

— PubChem BioAssay (Tox21)
